# Laboratory results from PubChem BioAssay (NCI).
# This is part of a sample that, as a whole, favours compounds with a hit. Of some 83,000 tested, about 20% had one in any assay.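 Single-dose data. Exposure time 48 hours. Values below 10 considered active.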 Activity calls are given as the source filed them.
# Tested on: SK-MEL-5 melanoma
# Assay: NCI-60 one-dose screen, 48 h (100 = growth as untreated, 0 = no growth, -100 = all killed)
# Conditions: 10 µM
row,SMILES,growth
1,CC1C(=O)c2ccccc2CC1C(=O)O (stereo not given),100% (inactive)
2,CCOc1ccc2[nH]c(=S)sc2c1,101% (inactive)
3,CCC(C)(O)c1ccc(C)cc1 (stereo not given),98.5% (inactive)
4,O=c1c2ccccc2c(Br)c(Br)c2ccccc12,109% (inactive)
5,O=[N+]([O-])c1ccc(Sc2ccncn2)c([N+](=O)[O-])c1,93.1% (inactive)
6,COc1nc(N)nc2c1ncn2C1OC(CO)CC1O (stereo not given),105% (inactive)
7,O=c1cc2oc3cc(O)c(O)cc3c(-c3ccccc3O)c-2cc1O,74.2% (inactive)
8,COc1cc(C(=O)N/N=C/c2cccc([N+](=O)[O-])c2)cc(OC)c1OC,19% (inactive)
9,Oc1ccc(Cc2ccccc2)c2cccnc12,3.49% (active)
10,O=[N+]([O-])c1cccc2nsnc12,94.9% (inactive)
11,CC(C)CCCC(=O)O,97.2% (inactive)

# Tested on: UACC-62 melanoma
# Assay: as above
# Conditions: 10 µM unless noted
row,SMILES,growth
1,CNc1nc(NC)c2cn[nH]c2n1,102% (inactive)
2,O=C(CN1CCNCC1)N1CCOCC1,106% (inactive)
3,CC1CCC2C(C)(C)C3CC12CC1OC13C (stereo not given),103% (inactive)
4,COc1cc(OC)c2ccc(=O)oc2c1,95.5% (inactive)
5,CCN(CC)CCCC(C)Nc1ccnc(/C=C/c2ccc(Cl)cc2)c1 (stereo not given),-55.8% (active)
6,COC1=CC(=O)c2nc(Cl)ccc2C1=O,17.4% (inactive)
7,COc1ccccc1NC(=O)C1=C(C)NC(C)=C(C(=O)Nc2ccccc2OC)C1c1cccc([N+](=O)[O-])c1,54.5% (inactive)
8,N=c1c(C(=O)OCc2ccccc2)ncc(CCl)n1O,91.1% (inactive)
9,Cc1nc2c(ccc3ccccc32)s1,107% (inactive)
10,CC(=O)OCC1OC(OC2=C(CC=C(C)C)C(=O)c3ccccc3C2=O)C(OC(C)=O)C(OC(C)=O)C1OC(C)=O (stereo not given),-23.8% (active)
11,O=S(=O)(O)CC(O)CN1CCN(CCO)CC1 (stereo not given),117% (inactive)
12,Cc1cc(OCCO)cc(C)c1Cl,95.7% (inactive)
13,CC1Cc2ccccc2O1 (stereo not given),122% (inactive)
14,O=c1cc(-c2ccccc2)oc2c1ccc1ccccc12,85.6% (inactive)
15,CCOC(=O)C1=C(C)NC(=O)NC1c1cccs1 (stereo not given),115% (inactive)
16,CC(=O)c1ccc(C)c(N)c1,99.9% (inactive)
17,COc1ccc(/C=C/c2cccc[n+]2C)cc1,114% (inactive)
18,NC(=S)NN=C1CCCC1,103% (inactive)
19,CCN(CC)c1ccc2nc3ccc(=[N+](CC)CC)cc-3oc2c1,-39.1% (active)
20,CCCC(=O)Nc1ccc2c(c1)CN1C(=O)c3ccccc3C1=N2,100% (inactive)

row,SMILES,growth
1,O=C(O)CCCC(=O)O,105% (inactive)
2,O=[N+]([O-])c1ccc(/C=C/C=C/c2ccccc2)c(Cl)c1,96.6% (inactive)
3,Cc1cc2nc(CC(=O)c3ccccc3)c(=O)[nH]c2cc1C,74.9% (inactive)
4,N#Cc1c(N)sc(=S)c2c1CCCC2,114% (inactive)
5,CCCCCCCCOC(=O)c1ccccn1,99.4% (inactive)
6,CCN(CC)C(=O)/C=C(/C)c1ccccc1,103% (inactive)
7,CC1C(=O)c2ccccc2CC1C(=O)O (stereo not given),116% (inactive)
8,CCOc1ccc2[nH]c(=S)sc2c1,104% (inactive)
9,CCC(C)(O)c1ccc(C)cc1 (stereo not given),102% (inactive)
10,O=c1c2ccccc2c(Br)c(Br)c2ccccc12,95.6% (inactive)
11,O=[N+]([O-])c1ccc(Sc2ccncn2)c([N+](=O)[O-])c1,74.1% (inactive)
12,C/C(=C\c1cc(Cl)ccc1OCC(=O)O)[N+](=O)[O-],109% (inactive)
13,COc1nc(N)nc2c1ncn2C1OC(CO)CC1O (stereo not given),100% (inactive)
14,O=c1cc2oc3cc(O)c(O)cc3c(-c3ccccc3O)c-2cc1O,80.5% (inactive)
15,COc1cc(C(=O)N/N=C/c2cccc([N+](=O)[O-])c2)cc(OC)c1OC,50.5% (inactive)
16,CC1(C)Nc2cccc3c(N=Nc4ccc(N=Nc5ccccc5)c5ccccc45)ccc(c23)N1,79.2% (inactive)
17,Oc1ccc(Cc2ccccc2)c2cccnc12,-14% (active)
18,O=[N+]([O-])c1cccc2nsnc12,105% (inactive)
19,CC(C)CCCC(=O)O,107% (inactive)
